Assay results taken from the supplement of paper PMC9262897, “Low-cost anti-mycobacterial drug discovery using engineered E. coli” (Nature Communications, 2022).
Structures can show the parent of a compound that is named as a salt. ± gives the standard deviation of the averaged measurements.

Experiments:
Experiment in all cases: growth (OD600 after 10 h); higher = more growth (less inhibition)
[1] = system: E. coli TESEC Alr+ wild-type control; conditions: compound 0.1 mM; raw OD600 reference: median of DMSO wells 0.241, cell-free background 0.041
Procedure: (§1)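 TESEC Mtb Alr E. coli, or the Alr+ wild-type control, in 384-well plates with Prestwick library compounds at 0.1 mM and 1% DMSO, across arabinose induction levels of 1E3 to 1E7 nM. Growth is read as OD600 after 10 h at 37 °C in triplicate biological replicates.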

E. coli TESEC Mtb Alr [2] = conditions: compound 0.1 mM
Procedure: as §1

E. coli TESEC Mtb Asd = conditions: compound 0.1 mM
Procedure: (§2)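 TESEC E. coli strains in which the native enzyme is deleted and replaced by arabinose-inducible Mtb Asd, DapB, CysH or TrpD, each grown in its selective medium. Strains were screened against the Prestwick library at 0.1 mM and 1% DMSO in 384-well format at low and high arabinose induction. Growth is read as OD600 after 10 h in triplicate.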

E. coli TESEC Mtb DapB = conditions: compound 0.1 mM
Procedure: as §2

[3] = system: E. coli TESEC Alr+ wild-type control; conditions: compound 0.1 mM; raw OD600 reference: median of DMSO wells 0.49, cell-free background 0.052
Procedure: (§3)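 TESEC Mtb Alr E. coli (ΔaraC ΔtolC ΔentC Δalr ΔdadX, arabinose-inducible Mtb Alr) or the Alr+ wild-type control strain, grown in defined M9-fructose medium without D-alanine in 96-well plates with Prestwick library compounds at 0.1 mM and 1% DMSO. Low Alr induction is 0.1 µM arabinose and high induction is 10 mM arabinose.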

E. coli TESEC Mtb Alr [4] = conditions: compound 0.1 mM; remark: listed apart in the source
Procedure: as §3

[5] = arabinose 1000 nM, raw OD600 reference: median of DMSO wells 0.294, cell-free background 0.041
[6] = arabinose 10000 nM, raw OD600 reference: median of DMSO wells 0.264, cell-free background 0.041
[7] = arabinose 100000 nM, raw OD600 reference: median of DMSO wells 0.201, cell-free background 0.041
[8] = arabinose 1000000 nM, raw OD600 reference: median of DMSO wells 0.193, cell-free background 0.041
[9] = arabinose 10000000 nM, raw OD600 reference: median of DMSO wells 0.146, cell-free background 0.041
[10] = arabinose induction (level): High, raw OD600 reference: median of DMSO wells 0.331, cell-free background 0.041
[11] = arabinose induction (level): Low, raw OD600 reference: median of DMSO wells 0.417, cell-free background 0.041
[12] = arabinose induction (level): High, raw OD600 reference: median of DMSO wells […], cell-free background 0.041
[13] = arabinose induction (level): Low, raw OD600 reference: median of DMSO wells 0.227, cell-free background 0.041
[14] = arabinose 100 nM, raw OD600 reference: median of DMSO wells 0.413, cell-free background 0.052
[15] = arabinose 10000000 nM, raw OD600 reference: median of DMSO wells […], cell-free background 0.052

SMILES	growth [1]	growth (E. coli TESEC Mtb Alr [2]; [5])	growth (E. coli TESEC Mtb Alr [2]; [6])	growth (E. coli TESEC Mtb Alr [2]; [7])	growth (E. coli TESEC Mtb Alr [2]; [8])	growth (E. coli TESEC Mtb Alr [2]; [9])	growth (E. coli TESEC Mtb Asd; [10])	growth (E. coli TESEC Mtb Asd; [11])	growth (E. coli TESEC Mtb DapB; [12])	growth (E. coli TESEC Mtb DapB; [13])	growth [3]	growth (E. coli TESEC Mtb Alr [4]; [14])	growth (E. coli TESEC Mtb Alr [4]; [15])
OC[C@H]1O[C@@H](Oc2ccc(O)cc2)[C@H](O)[C@@H](O)[C@@H]1O [Arbutin]	0.245 ± 0.012	0.325 ± 0.02	0.272 ± 0.011	0.193 ± 0.021	0.191 ± 0.0053	0.144 ± 0.0033	0.21 ± 0.011	0.362 ± 0.092	0.209 ± 0.003	0.246 ± 0.051	0.499 ± 0.077	0.403 ± 0.017	0.317 ± 0.013
N[C@@H]1CONC1=O [D-cycloserine]	0.246 ± 0.0051	0.0374 ± 0.00045	0.0389 ± 0.00083	0.277 ± 0.0054	0.155 ± 0.0017	0.132 ± 0.0031	0.252 ± 0.066	0.354 ± 0.081	0.2176 ± 0.0016	0.245 ± 0.044	0.399 ± 0.14	0.0455 ± 0.00047	0.328 ± 0.015
CC1(C)OC(=O)NC1=O [Dimethadione]	0.243 ± 0.0066	0.295 ± 0.016	0.2697 ± 0.0012	0.191 ± 0.017	0.184 ± 0.0086	0.139 ± 0.0053	0.292 ± 0.005	0.414 ± 0.022	0.182 ± 0.0086	0.199 ± 0.05	0.526 ± 0.075	0.406 ± 0.017	0.347 ± 0.011
O=C(O)Cc1sc(-c2ccccc2)nc1-c1ccc(Cl)cc1 [Fentiazac]	0.168 ± 0.0065	0.17 ± 0.0076	0.137 ± 0.0036	0.165 ± 0.0017	0.152 ± 0.0063	0.158 ± 0.0089	0.189 ± 0.0056	0.187 ± 0.018	0.206 ± 0.012	0.223 ± 0.029	0.286 ± 0.012	0.141 ± 0.064	0.14 ± 0.033
Cc1cc(C)nc(NS(=O)(=O)c2ccc(N)cc2)n1 [Sulfamethazine sodium salt]	0.242 ± 0.0082	0.293 ± 0.015	0.252 ± 0.013	0.215 ± 0.016	0.165 ± 0.0038	0.142 ± 0.0032	0.408 ± 0.021	0.449 ± 0.042	0.191 ± 0.0082	0.269 ± 0.022	0.482 ± 0.088	0.413 ± 0.012	0.335 ± 0.0075
O=c1[nH]c(=O)n([C@H]2C[C@H](O)[C@@H](CO)O2)cc1F [Floxuridine]	0.0553 ± 0.00059	0.0615 ± 0.0068	0.04377 ± 0.00025	0.052 ± 0.0014	0.0434 ± 0.0004	0.05017 ± 0.0005	0.088 ± 0.0059	0.0873 ± 0.011	0.129 ± 0.0019	0.165 ± 0.0032	0.356 ± 0.0098	0.387 ± 0.0052	0.0748 ± 0.0061
C[N+]1(CCCCC[N+]2(C)CCCC2)CCCC1 [Pentolinium bitartrate]	0.24 ± 0.0027	0.282 ± 0.017	0.275 ± 0.0033	0.202 ± 0.014	0.1794 ± 0.0012	0.143 ± 0.0032	0.296 ± 0.037	0.424 ± 0.02	0.1752 ± 0.00061	0.185 ± 0.0091	0.515 ± 0.11	0.415 ± 0.011	0.361 ± 0.006
N=C(N)NCCN1CCCCCCC1 [Guanethidine sulfate]	0.255 ± 0.0095	0.298 ± 0.027	0.266 ± 0.0054	0.24 ± 0.012	0.173 ± 0.011	0.168 ± 0.011	0.291 ± 0.094	0.366 ± 0.069	0.205 ± 0.0096	0.247 ± 0.008	0.468 ± 0.04	0.419 ± 0.008	0.384 ± 0.015
CC=CC(=O)N(CC)c1ccccc1C [Crotamiton]	0.242 ± 0.01	0.329 ± 0.028	0.269 ± 0.014	0.236 ± 0.014	0.181 ± 0.0031	0.158 ± 0.017	0.473 ± 0.015	0.467 ± 0.02	0.236 ± 0.053	0.235 ± 0.03	0.489 ± 0.022	0.4 ± 0.02	0.32 ± 0.0055
NCC[C@H](O)C(=O)N[C@@H]1C[C@H](N)[C@@H](O[C@H]2O[C@H](CN)[C@@H](O)[C@H](O)[C@H]2O)[C@H](O)[C@H]1O[C@H]1O[C@H](CO)[C@@H](O)[C@H](N)[C@H]1O [Amikacin hydrate]	0.04273 ± 0.00012	0.0418 ± 0.00079	0.039 ± 0.0001	0.0425 ± 0.0009	0.03943 ± 0.00021	0.0506 ± 0.00051	0.0495 ± 0.0018	0.0485 ± 0.0012	0.0548 ± 0.0017	0.0518 ± 0.0032	0.0539 ± 0.00071	0.0563 ± 0.0034	0.0532 ± 0.0009
Clc1ccc2c(c1)C(N1CCNCC1)=Nc1ccccc1O2 [Amoxapine]	0.162 ± 0.0094	0.171 ± 0.0069	0.16 ± 0.0024	0.162 ± 0.0019	0.0713 ± 0.0015	0.105 ± 0.0015	0.178 ± 0.01	0.201 ± 0.0093	0.159 ± 0.03	0.173 ± 0.041	0.43 ± 0.061	0.396 ± 0.005	0.291 ± 0.023
C=CC1=C(C(=O)O)N2C(=O)[C@@H](NC(=O)/C(=N\O)c3csc(N)n3)[C@H]2SC1 [Cefdinir]	0.0391 ± 0.00064	0.0401 ± 0.0026	0.0401 ± 0.00087	0.038 ± 0.0008	0.0415 ± 0.0031	0.0408 ± 0.0009	0.0771 ± 0.0071	0.0475 ± 0.00091	0.0548 ± 0.003	0.0595 ± 0.015	0.0483 ± 0.0014	0.0463 ± 0.00075	0.0569 ± 0.0017
COc1ccc2[nH]c([S+]([O-])Cc3ncc(C)c(OC)c3C)nc2n1 (stereo not drawn) [Tenatoprazole]	0.202 ± 0.008	0.192 ± 0.0066	0.227 ± 0.012	0.128 ± 0.0093	0.0829 ± 0.0019	0.134 ± 0.0048	0.388 ± 0.031	0.379 ± 0.065	0.184 ± 0.0083	0.201 ± 0.017	0.35 ± 0.01	0.397 ± 0.013	0.196 ± 0.035
CC(C(=O)O)c1ccc(C(=O)c2cccs2)cc1 (stereo not drawn) [Suprofen]	0.2321 ± 0.0022	0.263 ± 0.015	0.254 ± 0.008	0.205 ± 0.0094	0.214 ± 0.0056	0.138 ± 0.0024	0.368 ± 0.056	0.365 ± 0.054	0.213 ± 0.0048	0.196 ± 0.029	0.605 ± 0.029	0.382 ± 0.01	0.3826 ± 0.0029
CCC[C@@H]1C[C@@H](C(=O)N[C@@H]([C@H]2O[C@H](SC)[C@H](O)[C@@H](O)[C@H]2O)[C@@H](C)O)N(C)C1 [Lincomycin hydrochloride]	0.0958 ± 0.0084	0.122 ± 0.011	0.086 ± 0.003	0.113 ± 0.0046	0.0692 ± 0.0033	0.0731 ± 0.00091	0.151 ± 0.017	0.204 ± 0.02	0.172 ± 0.03	0.179 ± 0.043	0.486 ± 0.057	0.443 ± 0.0099	0.12 ± 0.019
CNCCCN1c2ccccc2CCc2ccccc21 [Desipramine hydrochloride]	0.184 ± 0.0044	0.228 ± 0.021	0.275 ± 0.013	0.199 ± 0.021	0.1277 ± 0.00069	0.168 ± 0.0031	0.157 ± 0.011	0.222 ± 0.03	0.171 ± 0.014	0.202 ± 0.0094	0.578 ± 0.053	0.403 ± 0.01	0.287 ± 0.011
